Our source for the binding signal values is article PMC6212790, “How bacterial xenogeneic silencer rok distinguishes foreign from self DNA in its resident genome”.

In all, about 33,000 sequences were measured (“e-score”: median about -0.038, highest 2% from about 0.33 on). For the sample, the highest values were picked, then their nearest neighbours and some sequences at random.

In this assay the target is T1, GST-Rok-C97-191 (Bacillus subtilis subsp. subtilis str. …, UniProt O34857 97-191).
T1 sequence: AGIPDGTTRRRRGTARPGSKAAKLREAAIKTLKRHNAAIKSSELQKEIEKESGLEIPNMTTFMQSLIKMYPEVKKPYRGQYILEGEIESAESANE
The assay can be described thus: protein binding microarray; Rok is a gene silencer of Bacillus subtilis; high values mean tight binding. As to conditions: protein: recombinant; tags: GST (pTH5325, pDEST15-Magic modified); dsDNA, one strand shown. The method in brief:
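Every oligonucleotide joins a 25-mer constant primer to a 35-mer variable part drawn from a de Bruijn sequence of order 10, so each non-palindromic 8-mer appears at least 32 times and each palindromic 8-mer 16 times. The preference for every 8-mer is reported as a unitless, rank-based enrichment score (E-score). This score spans 0.5 for the most favored 8-mer to −0.5 for the most disfavored.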
Take AAAATATC: the binding signal is 0.186 E-score. Consider CCGAGTCG, for which the binding signal turned out to be -0.148 E-score.

Regarding TTGTAAAA, the binding signal was found to be 0.265 E-score. Regarding TACTTACA, the binding signal worked out at 0.31 E-score.

For the sequence AATCTACC, the binding signal was 0.447 E-score. The result for GTATATGA reads 0.224 E-score; that for AGTTACAG, 0.193 E-score; that for ATTCTATA, 0.224 E-score. The result for TAATTCAA reads 0.168 E-score. The result for ACTATTGC reads 0.313 E-score; that for ATCTAGTA, 0.31 E-score; that for TAGCAGAA, 0.073 E-score.

Regarding GAATAAAC, the binding signal worked out at 0.0598 E-score. As for ATATAATG, the binding signal was 0.3 E-score. Then ATCTACAG, with 0.309 E-score. Regarding ACAATATA, the binding signal came to 0.354 E-score.

Consider AAATTCTT, for which the binding signal was 0.105 E-score. Then GTCTATAA, with 0.0588 E-score. The result for AGCTTTGA reads 0.0387 E-score; that for CCATCAGA, -0.0159 E-score.

Take AATCTACG: the binding signal worked out at 0.36 E-score. Then ACCTCCCG, with -0.064 E-score; and CGATAGAA, with 0.359 E-score; and AATAGATA, with 0.32 E-score. As to GAGTACTA, the binding signal was 0.0418 E-score. The result for AACTACTA reads 0.465 E-score. Take AGCTAGTA: the binding signal amounted to 0.336 E-score. For AGTAAAGA, the binding signal came to 0.0717 E-score. Then CAATTGTG, with 0.0188 E-score; and AACTAATC, with 0.129 E-score. The result for AAAGTTAA reads -0.0842 E-score; that for GGCTAGAC, -0.152 E-score; that for GAAAACTC, -0.0271 E-score. The result for ATAATATA reads 0.435 E-score; that for GAAGTACA, 0.237 E-score; that for GCAATCTA, 0.307 E-score. Take CCACGCTC: the binding signal amounted to -0.0229 E-score.

For the sequence AAAAATAG, the binding signal was 0.2 E-score.

With AGTAAAAC, the binding signal was 0.246 E-score. The result for TACGACAA reads 0.151 E-score; that for ATATATCG, 0.366 E-score; that for AAGATACA, 0.151 E-score. For the sequence ACTTAAGA, the binding signal was determined as -0.12 E-score.

Take GCATCAAC: the binding signal was 0.0173 E-score. Then AAACTATT, with 0.448 E-score. Then ATACAAAC, with 0.371 E-score; and CTATATAC, with 0.376 E-score; and AATATAAG, with 0.26 E-score. Then AGTGATGA, with 0.024 E-score.

In the case of CAATTACC, the binding signal is 0.0477 E-score. The result for AACCCCTG reads -0.151 E-score. On to AATTTTAG, for which the binding signal was determined as 0.259 E-score. As for AGCAATTA, the binding signal is 0.303 E-score.

In the case of CTCTCGCA, the binding signal is -0.118 E-score. Then CATCGGAC, with 0.0521 E-score; and TATTTAGA, with 0.0799 E-score. Then CTGAAAAG, with 0.0606 E-score; and AGGTAGAC, with 0.093 E-score; and ATCTACCC, with 0.22 E-score. For the sequence ATCGTAGC, the binding signal worked out at -0.0487 E-score. The result for CTATCTTC reads 0.105 E-score. Then CAACTATC, with 0.156 E-score. In the case of CTAGCCGC, the binding signal is -0.192 E-score. Then ATACCTAT, with 0.323 E-score. With CTAATAGA, the binding signal is 0.252 E-score. The result for AACATACT reads 0.0962 E-score; that for ACAATATG, 0.146 E-score; that for GAAAACTA, 0.336 E-score. The result for TCATTCCA reads -0.0328 E-score. Consider AATAGTTC, for which the binding signal stood at 0.343 E-score. For ATCTACCG, the binding signal came out at 0.394 E-score. Then GAGATATA, with 0.301 E-score; and AACTACGA, with 0.283 E-score. Then AGTTGAGA, with 0.111 E-score. Then AATGTACC, with 0.373 E-score. For CCTAAATC, the binding signal stood at -0.11 E-score. Consider TAAACTAA, for which the binding signal stood at 0.234 E-score. As to GATAGACA, the binding signal is 0.058 E-score. As to ATACTATA, the binding signal was 0.365 E-score. Turning to ATGACCCA, the binding signal is -0.129 E-score. Then ATTTAGTA, with 0.4 E-score. The result for CCCACCTA reads -0.0708 E-score. Then ATCTATAA, with 0.355 E-score; and ACGGCAAT, with 0.0959 E-score; and TCGCCCAA, with -0.12 E-score.

Regarding ATAGATAC, the binding signal was determined as 0.357 E-score. Take GGAACTAC: the binding signal was determined as 0.254 E-score. Take ATTACTAA: the binding signal was found to be 0.326 E-score. The result for GCCATTTA reads -0.19 E-score; that for GGCAAAGA, -0.188 E-score. Then CTTTCTAC, with 0.447 E-score; and ATAGTTAG, with 0.35 E-score. For the sequence GCTAGCTA, the binding signal is 0.119 E-score.

Take CGTCCACC: the binding signal stood at -0.198 E-score. The result for AATATCTA reads 0.343 E-score. Consider AATTCTAC, for which the binding signal was 0.421 E-score. As for CCAGGCCG, the binding signal was -0.0324 E-score. Then ATGGTACA, with 0.199 E-score; and AAATGCTT, with -0.000293 E-score; and ACTCGTAC, with 0.0277 E-score.

For AGATTCTC, the binding signal is 0.00255 E-score. Then TACTGCTA, with 0.334 E-score; and ATATATTA, with 0.447 E-score. Then ATTATTAG, with 0.325 E-score. Then ATAGGGAC, with -0.176 E-score.

Consider ATTTGTAC, for which the binding signal worked out at 0.333 E-score. Then TATGCCCA, with -0.134 E-score. The result for GTAAAATA reads 0.306 E-score; that for CAATAATA, 0.312 E-score.

On to AACTGGAC, for which the binding signal stood at -0.0284 E-score. The result for GCTACTAC reads 0.264 E-score; that for AACCTATA, 0.183 E-score. In the case of CGTGTAGC, the binding signal was determined as -0.0895 E-score. Then CAAACTTA, with 0.101 E-score. The result for ATATGTAA reads 0.28 E-score; that for ATTTATAA, 0.294 E-score. The result for ATCTGTAA reads 0.106 E-score; that for AAACTACC, 0.473 E-score.

Regarding ATCATCTA, the binding signal was found to be 0.148 E-score. With TCACTACA, the binding signal is -0.0801 E-score. Take ACTTCTAC: the binding signal was 0.231 E-score. In the case of ATTAACTC, the binding signal was determined as 0.124 E-score. Then CACATGCA, with 0.206 E-score; and GTTAGATA, with 0.321 E-score. Then GTAATTAA, with 0.213 E-score. The result for GAGGAAAA reads -0.0709 E-score; that for TACTAGTA, 0.433 E-score; that for CAAAGTAG, 0.194 E-score.

For GAGAACGA, the binding signal came out at -0.104 E-score. Then ATATATAC, with 0.367 E-score. Then CGAGTCCG, with -0.192 E-score; and AATTTCTG, with 0.128 E-score; and ATACATAT, with 0.377 E-score. The result for ATGGCACC reads -0.0965 E-score; that for ATATACAC, 0.289 E-score; that for CTAGTTCC, 0.262 E-score.

GTGGTAGA: the binding signal is 0.433 E-score. Then GACCGGGA, with -0.0628 E-score. Then ATTTCTAG, with 0.366 E-score. The result for AACATATT reads 0.24 E-score; that for TGAGGCAA, -0.148 E-score; that for CTGGGAAG, -0.0965 E-score.

As to ACTATAGC, the binding signal is 0.207 E-score. For the sequence AGTAGCTC, the binding signal worked out at 0.14 E-score.

Turning to GGTTCAAC, the binding signal worked out at -0.0853 E-score.

Turning to AACTAGGT, the binding signal was 0.318 E-score.

Regarding CATAATGA, the binding signal came out at 0.175 E-score. Then ACTGACGG, with -0.0188 E-score. The result for ACAAGGGC reads -0.198 E-score; that for ACATCTTC, 0.0581 E-score. Then ATAATTCG, with 0.213 E-score; and CAGGTCAA, with -0.108 E-score; and TATATAGA, with 0.397 E-score.

With AACTACCA, the binding signal amounted to 0.433 E-score.

With ATATATAA, the binding signal was 0.449 E-score.

With AATCTAGC, the binding signal is 0.234 E-score.

For GATAATAA, the binding signal was 0.174 E-score. For GTAAACAA, the binding signal turned out to be -0.0801 E-score. The result for CTTTGCTC reads -0.124 E-score; that for ATCTATTA, 0.353 E-score; that for AAATCCCA, 0.123 E-score. Then AATTATAT, with 0.398 E-score. Turning to CAGTCTAA, the binding signal was -0.037 E-score.

For the sequence AGACTAGA, the binding signal was 0.199 E-score. The result for ACGTTGAT reads 0.0039 E-score; that for CTATTACC, 0.312 E-score; that for AAGTAACA, 0.177 E-score. As to ATCAGTGC, the binding signal worked out at -0.0896 E-score. Then CGACTGAA, with -0.021 E-score; and GTAACTGA, with 0.203 E-score. The result for ACGACCGT reads 0.00992 E-score; that for CGTATCAA, 0.0404 E-score; that for CAAGTAGA, 0.303 E-score.
